Measured values as given in PubChem BioAssay (EPA / NIEHS).
The source made the active and inactive calls. The calls were made as follows: active = hit-call score of the fitted dose curve at least 0.9, where 1 is the maximum; inactive = score below 0.9.

Test system: not listed separately
Assay: CCTE_Padilla_ZF_Score.General: CCTE's 144 Hour Post-fertilization zebrafish Assay Score for General Malformation, Padilla Lab (AID 2284411)
Procedure, shortened: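 Wild-type zebrafish embryos were plated singly at 6-8 hpf in 10% Hanks' and exposed in sealed wells at 26C until rinsed on 5 dpf. At 6 dpf two blinded assessors scored mortality, hatching and malformations by stereomicroscopy; gain-of-signal versus DMSO.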

SMILES | AC50 | outcome
COc1ccc(CCN2CCC(Nc3nc4ccccc4n3Cc3ccc(F)cc3)CC2)cc1 | 439 nM (active) | –
C=C(C)C(=O)OCCOCCOCCOC(=O)C(=C)C | – | inactive
C=C(C)C(=O)OCCOCCOCCOCCOC(=O)C(=C)C | – | inactive
CN(c1nccc(=O)[nH]1)C1CCN(c2nc3ccccc3n2Cc2ccc(F)cc2)CC1 | – | inactive
CC1(C)C2=CCCC(C)(C)[C@]23CC[C@H]1C3 | – | inactive
c1ccc(Oc2ccccc2)cc1 | – | inactive
FC(F)(F)COCC(F)(F)F | – | inactive
CCN(CC)C(=O)N(CC)CC | – | inactive
C[C@@H]1CCN(C(=O)[C@H](CCCN=C(N)N)NS(=O)(=O)c2cccc3c2NC[C@H](C)C3)[C@@H](C(=O)O)C1 | – | inactive
CCCCCC(C=O)=Cc1ccccc1 | – | inactive
c1ccc(CCc2ccccc2)cc1 | – | inactive
C=Cc1ccncc1 | 22600 nM (active) | –

Test system: TTR (gene 7276)
Assay: CCTE_GLTED_hTTR_0.125uM: CCTE's human Transthyretin (hTTR) Inhibition Assay, with 0.125uM TTR, Great Lakes Toxicology and Ecology Division (GLTED) Lab (AID 2284431);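 also: hits lower the fluorescence signal relative to DMSO baseline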
Procedure, shortened: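 Probe-displacement format: chemicals competing for the T4 site release ANSA from 0.125uM TTR during a 2 h incubation, measured by fluorescence at 380 excitation and 475 emission.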

SMILES | AC50
OCc1cccc(Oc2ccccc2)c1 | 12200 nM (active)
N[C@@H](Cc1cc(I)c(Oc2cc(I)c(O)c(I)c2)c(I)c1)C(=O)O | 82.2 nM (active)
O=C(Nc1ccc2c(O)c(N=Nc3ccc(N=Nc4ccc(S(=O)(=O)O)cc4)cc3)c(S(=O)(=O)O)cc2c1)c1ccccc1 | 9920 nM (active)
Cc1ccc(S(=O)(=O)Oc2ccc(N=Nc3ccc(-c4ccc(N=Nc5c(O)ccc6cc(S(=O)(=O)O)cc(S(=O)(=O)O)c56)c(C)c4)cc3C)cc2)cc1 | 912 nM (active)
CC(C)CCCCCCCCCCCCCCC(=O)O | 891 nM (active)
Cc1cc(S(=O)(=O)O)ccc1N=Nc1c(O)ccc2ccccc12 | 79 nM (active)
Nc1ccc2cc(S(=O)(=O)O)cc(O)c2c1N=Nc1ccccc1C(F)(F)F | 39.7 nM (active)
CC(C)c1ccccc1O | 32400 nM (active)
CCCCCCC(CO)CCCC (centres undefined) | 46700 nM (active)
O=[N+]([O-])c1ccc(O)cc1C(F)(F)F | 111 nM (active)
COc1ccc(N=Nc2cc(C)c(N=Nc3ccc(S(=O)(=O)O)cc3)cc2OC)cc1 | 385 nM (active)
C=C[Si]1(C)O[Si](C)(C=C)O[Si](C)(C=C)O[Si](C)(C=C)O1 (centres undefined) | 50000 nM (active)
BrCc1cccc(Oc2ccccc2)c1 | 4220 nM (active)
CCCCCCCCc1ccc(S(=O)(=O)O)cc1 | 2970 nM (active)
Oc1ccc2cc(SSc3ccc4cc(O)ccc4c3)ccc2c1 | 113 nM (active)
CCCCC(CC)COC(=O)c1ccc(O)cc1 (centres undefined) | 434 nM (active)
Nc1ccccc1[N+](=O)[O-] | 20300 nM (active)
